The campaign covered roughly 350,000 compounds. About 31,000 (8.9%) were called active. About 15% were inconclusive and are not listed. Calls come from the whole dose curve; as a rule, active = well fitted inhibition curve with a large enough effect; inconclusive = small, poorly fitted or top-dose-only effect; inactive = no such curve, though single readings can be large or run the other way. The list comes from a sample in which actives are over-represented; it also holds similar structures and randomly drawn compounds.
Target: Histone-lysine N-methyltransferase EHMT2 (Homo sapiens) (UniProt Q96KQ7)
Sequence (Q96KQ7 913-1193 limits assumed): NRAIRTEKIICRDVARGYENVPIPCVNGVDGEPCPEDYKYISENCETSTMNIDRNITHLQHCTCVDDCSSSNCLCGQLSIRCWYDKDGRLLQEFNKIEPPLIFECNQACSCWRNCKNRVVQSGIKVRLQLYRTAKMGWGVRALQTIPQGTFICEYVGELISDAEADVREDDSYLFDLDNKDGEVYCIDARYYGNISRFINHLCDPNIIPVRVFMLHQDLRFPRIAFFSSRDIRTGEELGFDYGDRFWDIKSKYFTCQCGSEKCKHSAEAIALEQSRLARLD
Assay: qHTS Assay for Inhibitors of Histone Lysine Methyltransferase G9a; note: nearly all actives have a fitted effect of over 75% in size
Settings: G9a H3K9 monomethylation, AlphaScreen, 2 h; series mostly up to 59 µM; activity, negative = inhibition: at the top concentration
Source text: Methylated lysines, on the N-terminal tails of histone proteins serve as epigenetic markers to recruit factors that can then modify local chromatin structure to lead to functional consequences. G9a and other members of the SUV39 family of the SET domain-containing superfamily of histone lysine methyltransferases (HMT) have been identified to specifically methylate Lys9 of histone H3 (H3K9). G9a catalyzes the mono- and di-methylation of H3K9 in mammalian euchromatic regions, where the resulting H3K9me2 is indicative of transcriptional repression. […] The inhibition of G9a will result in transcriptional activation and work synergistically with DNA methyltransferase and histone deacetylase inhibitors, to kill cancer cells. This qHTS assay for identification of G9a inhibitors is a chemiluminescence based AlphaScreen (PerkinElmer). Methylation of biotinylated-histone peptide is measured through specific antibody-based detection, in conjunction with streptavidin-coated donor and anti-IgG antibody-coated acceptor beads. The method is particularly well suited for detection of inhibitors acting by the desired histone peptide competitive mechanism and is applicable to testing other HMTs. Although AlphaScreen has significant advantages with its utility in a variety of epigenetic target assays, the primary screening data provided in this deposition should be used with caution due to the prevalence of screening artifacts. An AlphaScreen counterscreen is highly recommended to be run against any putative actives to eliminate non specific artifacts. Alternatively, one can use other AlphaScreen assays in PubChem to filter out promiscuous hits. Quinn et al. A chemiluminescence-based method for identification of histone lysine methyltransferase inhibitors. Mol Biosyst 6(5): 782-8. 2010. PMID: 20567762 [2] Baell,Holloway. New substructure filters for removal of pan assay interference compounds (PAINS) from screening libraries and for their exclusion in bioassays. J Med Chem. 53(7):2719-40. 2010. PMID: 20131845 NIH Molecular Libraries Probe Production Network [MLPCN] NIH Chemical Genomics Center [NCGC] Structural Genomics Consortium (SGC) NIH Grant: 5U54 MH084681-02
To each well of a 1,536w plate, 2ul of HMT enzyme (final 20nM) were added, using a nanoliter dispenser. The G9a- and GLP-inhibitor BIX-01294 (CID: 25150857) are used as an intraplate control, with a 16-point titration in duplicate. A Kalypsys pin-tool transferred 23nl of library compound solution in DMSO to each well. Following a 15 min incubation of enzyme with compounds at room temperature, 1ul mixture of b-H3K9 peptide substrate (final 500nM) and SAM cofactor (final 20uM) were added. Reactions were allowed to proceed at room temperature for 2 hours. Methylated b-H3K9 peptide product was detected with 0.5 ug/mL rabbit polyclonal anti-monomethyl histone H3K9 antibody (Abcam Inc., Cambridge, MA) and 20 ug/mL each streptavidin-coated donor and anti-rabbit IgG acceptor AlphaScreen beads. Antibody and beads were added in a 1ul dispense, for a final volume of 4ul, and plates were incubated, protected from the light, for 10 min at room temperature. Microplates were then read on an EnVision multilabel plate reader using the 1,536 plate HTS AlphaScreen aperture (excitation time 80 ms, measurement time 240 ms).
% is set by controls: 0 for no effect and ±100 for the full control effect; potency is the fitted concentration of half-maximal effect.

activity, negative = inhibition, inactive:
CC(CCCc1ccccc1)NC(=O)c1nn(-c2ccc(Cl)cc2)nc1CO (stereo unspecified) 0.317%
COc1cc(C)c(C)cc1S(=O)(=O)N1CCCc2ccccc21 87% [at 102 µM]
Cc1ccc(S(=O)(=O)n2nc(C)c(S(=O)(=O)N3CCCCCC3)c2C)cc1 6.64%
Cn1nnc2c(N3CCN(c4ccccc4)CC3)ncnc21 1.37%
CCN(CC)S(=O)(=O)c1ccc(Cl)c(C(=O)NC(C)C(c2cccs2)N2CCCC2)c1 (stereo unspecified) -26.8% [at 102 µM]
Cc1ccc(S(=O)(=O)c2nc(-c3ccco3)oc2SCC(=O)Nc2ccc(F)cc2)cc1 0.772%
CCN1C(=NCCc2cccnc2)N[C@@H](c2ccccc2)[C@H](C(=O)OC)[C@H]1C -5.2% [at 12.7 µM]
O=C(O)c1ccc(/C=N/Nc2nc(N3CCCCC3)nc(N3CCCCC3)n2)cc1 7.89% [at 102 µM]
COc1ccc(C(=O)OC(C)C(=O)NC2CCCC2)cc1S(=O)(=O)N1CCOCC1 (stereo unspecified) 22.8% [at 12.7 µM]
O=C(NNC(=O)c1cccnc1)Nc1ccccc1 -81.4% [at 2.33 µM]
O=C(c1cc(COc2ccc(F)c(F)c2)on1)N1CCOCC1 -4.01% [at 0.501 µM]
CC(=O)c1c(C)[nH]c(C(=O)OCC(=O)Nc2c(C)n(C)n(-c3ccccc3)c2=O)c1C -2.75% [at 102 µM]
O=C(c1ccc2c(c1)N(Cc1ccccc1)C(=O)c1ccccc1S2(=O)=O)N1CCC(Cc2ccccc2)CC1 -0.698%
Cn1ccc2cc(S(=O)(=O)N3CCCC(C(=O)NCc4ccccc4F)C3)ccc21 (stereo unspecified) 8.59%
O=C(Cc1ccccc1)NNS(=O)(=O)c1ccc([N+](=O)[O-])cc1 -66.7%
CC1(C)O[C@H]2CC(=O)OCC23[C@H]2CC[C@@]4(C)[C@H](c5ccoc5)OC(=O)[C@H]5O[C@]54[C@]2(C)C(=O)C[C@@H]13 (stereo partly specified) 12.6% [at 12.7 µM]
CC(=O)Nc1ccc(S(=O)(=O)NNC(=O)CCc2ccccc2)cc1 -29% [at 12.7 µM]
CCC(C)Nc1oc(-c2ccc(COc3ccc(Cl)cc3)o2)nc1C#N (stereo unspecified) -37.3%
COc1cccc(CNc2nc(C(F)(F)F)nc3ccccc23)c1 52.2% [at 102 µM]
O=C1Nc2ccc([N+](=O)[O-])cc2C1=Nc1cccc(CO)c1 5.69% [at 102 µM]
COc1ccccc1CNS(=O)(=O)c1ccc(C)cc1 8.26%
CCCC(=O)N(CCc1ccccc1)Cc1nc2ccccc2c(=O)[nH]1 10.1%
Cc1cc(C)cc(OCC(=O)Nc2c(C(=O)c3ccccc3)oc3ccccc23)c1 -0.593%
Cc1ccc(OCC(=O)Nc2nnc(-c3ccco3)s2)cc1 -20.3% [at 102 µM]
CC(C)(COC(=O)Nc1ccccc1)COC(=O)Nc1ccccc1 -24.1% [at 2.33 µM]
CCOc1c(OC)cccc1C(=O)NCC1(c2ccccc2)CCCC1 82.4% [at 102 µM]
O=C(NCc1ccccc1Cl)c1ccc2c(=O)n(CC3CCCO3)c(=S)[nH]c2c1 (stereo unspecified) 56.4% [at 102 µM]
COc1ccc(NC(=O)CN(C)C(=O)c2ccc(NC3CC3)c([N+](=O)[O-])c2)cc1 -3.73% [at 2.33 µM]
COc1ccc(CCNC(=O)c2ccc3c(c2)sc2nc(-c4ccc(C)cc4)cn23)cc1OC 5.17%
O=C(c1cccs1)N(C(=O)c1cccs1)c1ccccn1 2.68%
CN(C)S(=O)(=O)c1cccc(NC(=O)COc2ccc3ccccc3c2)c1 -10.1% [at 12.7 µM]
CCOC(=O)C1CCN(C(=O)COc2cccc3ccccc23)CC1 9.04% [at 12.7 µM]
COc1cc(C(=O)Nn2c(CC(C)C)nc3ccccc3c2=O)cc(OC)c1OC -3.64% [at 102 µM]
COc1ccc(C(=O)Nc2ccc(-n3nncc3-c3ccccc3)cc2)cc1OC -28%
CCCCC(CC)CNC(=O)C1CCN(S(=O)(=O)c2cccc3nsnc23)CC1 (stereo unspecified) 3.29%
COCCOC(=O)C1=C(C)NC(=O)NC1c1ccc(Cl)cc1 (stereo unspecified) 20.2%

Potency, active:
COC(=O)CNc1nc(Cl)nc(N2CCC(C)CC2)n1 56.2 µM
O=S(=O)(Nc1ccc2nc(-c3ccco3)[nH]c2c1)c1ccccc1 31.6 µM
Cc1n[nH]c(=O)c2c(NC(=O)CSc3ccccc3F)oc(C)c12 31.6 µM
COc1ccc(C(C[N+](=O)[O-])n2nc(C)cc2C)cc1 (stereo unspecified) 6.31 µM
O=C(CSc1cccc[n+]1[O-])c1ccc(Cl)cc1 4.47 µM
Brc1ccc(C2=CC(c3ccco3)n3ncnc3N2)cc1 (stereo unspecified) 12.6 µM
CN(CCO)c1ccc(/C=N/Nc2nncc3ccccc23)cc1 31.6 µM
C#CCOc1ccc(/C=C2/C(=O)ON=C2C)cc1OCC 39.8 µM
Clc1ccc(CN2CCCCCC2)cc1Cl 22.4 µM
CCOc1ccc(N2C(=O)/C(=C/c3ccc(C)o3)N(C)C2=S)cc1 3.55 µM
